# Assay outcomes deposited in PubChem by National Center for Advancing Translational Sciences (NCATS).
# Shown are actives, neighbours in structure and some others; about 19% of the full set was active somewhere.
# TDP1 cell CPT: growth inhibition of DT40 Tdp1-/-;hTDP1 cells with camptothecin (screen for TDP1 inhibitors) | chicken DT40 Tdp1-/-;hTDP1 cells + 20 nM CPT, ATP luminescence, 48 h | Potency, µM (highest dose often 46.2 µM), hits mostly inhibitors | hit rate 12% among 420,000 | AID 686979; further: nearly all actives have a fitted effect of over 55% in size
#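 Chicken DT40 Tdp1-/- cells stably complemented with human TDP1 were seeded at 400 cells/well in medium containing 20 nM camptothecin, exposed to pin-transferred compounds, and grown at 37 °C for at least 48 hr. Viability was read as ATP luminescence.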
# IL1B secr inh: blocks inflammasome-driven IL-1 beta release. hit rate 4.7% among 360,000. THP-1 LPS/ATP IL-1B secretion, AlphaLISA, 16 h; active compounds read low. AID 743279. activity change, % at 57.5 µM; in the data active means activity change below about -50%; inconclusive means mostly about -30% to -49%
#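 Secreted IL-1B measured by AlphaLISA bead assay after 16 h compound exposure of THP-1 cells; compounds (final up to 57.5 uM) added 1 h before LPS (250 ng/mL) and ATP (1.25 mM) stimulation; lower signal means less secretion.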
# DT40 TDP1 no CPT: qHTS for Inhibitors of human tyrosyl-DNA phosphodiesterase 1 (TDP1): qHTS in cells in absence of CPT; DT40 Tdp1-/- hTDP1 cells, no CPT, ATP luminescence, 48 h; Potency, µM (series often up to 46.2 µM), most hits filed as inhibitors; hit rate 15% among 420,000; further: nearly all actives have a fitted effect of over 55% in size
#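 Seeded 400 DT40-hTDP1 cells/well (vehicle DMSO, no 20 nM CPT); pinned compounds; ≥48 hr at 37 °C; CellTiter-Glo luminescence as viability measure.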
# HT1080 IDH1KD tx: toxicity to HT-1080 IDH1 knockdown cells (counter line) | AID 686971 | Potency, µM (highest dose often 46.1 µM), actives largely listed as cytotoxic | hit rate 2% among 360,000 | HT-1080 IDH1 knockdown viability, ATP luminescence, 48 h
#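 HT-1080-IDH1KD cells (IDH1 knocked down), 750/well in RPMI with 5% FBS, treated with compound 48 h at 37 degrees C. Viability by CellTiter-Glo luminescence, normalised to DMSO and no-cell wells; concentration-response curves classed.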
# HT1080NT lethal: kills 2HG-producing HT-1080-NT fibrosarcoma cells. hit rate 1.6% among 360,000. HT-1080-NT fibrosarcoma viability, CellTiter-Glo ATP luminescence, 48 h. Potency, µM (doses to about 46.1 µM), usual class: cytotoxic;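 further: NT is the 2HG producing partner of a matched IDH1 knockdown line; nearly all actives have a fitted effect of over 55% in size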
#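 Viability by CellTiter-Glo luminescence after 48 h compound exposure at 37C of HT-1080-NT cells (750/well, RPMI, 5% FBS). % activity scaled between DMSO wells and medium-only wells, then curve-fitted and categorized by curve class.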
# Hits are given with their value; - = inactive; ? = inconclusive; . = not tested or not shown; [ ] = remark or other dose. Unless noted, the call rests on the fitted dose curve; in most records, active means well fitted curve in the direction sought with a large enough effect; inconclusive means small, poorly fitted or top-dose-only effect, or another doubt; inactive means no such curve, though single readings can be large; an effect the other way counts as inactive or inconclusive.
SMILES,TDP1 cell CPT,IL1B secr inh,DT40 TDP1 no CPT,HT1080 IDH1KD tx,HT1080NT lethal
COc1ccc(C#CC2=CC(=O)CC(C)(C)C2)cc1,?,-,?,-,-
COc1ccccc1N1CCN(C(=O)c2cc(-c3cccs3)on2)CC1,?,-,?,-,-
O=C(C[C@H]1C/C=C\CCC(=O)OC[C@H]2CCCN2C1=O)NCCO,-,-,-,-,-
CN(C(=O)COC(=O)CCC(=O)c1ccccc1)c1c(N)n(Cc2ccccc2)c(=O)[nH]c1=O,-,-,-,-,-
COc1cc(/C=C/c2ccc3cccc(O)c3n2)cc(OC)c1OC,?,-102,?,6.5µM,8.2µM
CCOc1ccc(-c2[nH]ncc2-c2ccc(OC)c(OC)c2)c(O)c1,3.7µM,-,3.7µM,2.2µM,6.3µM
CCOc1cc(C)c(S(=O)(=O)Nc2ccc(F)cc2)cc1C,16µM,-,16µM,?,?
O=C(c1cc2nc(-c3ccco3)cc(C(F)(F)F)n2n1)N1CCCc2ccccc21,-,-,?,-,-
NC(=O)COc1ccc(/C=N/NS(=O)(=O)c2ccccc2)cc1,-,-,-,-,-
COc1ccc(-n2c(C)cc(/C=C(\C#N)C(=O)NCc3ccco3)c2C)cc1,-,-,-,-,-
O=C(O)CCc1cc(I)c(O)c(I)c1,-,.,-,.,.
COCCN(C(=O)c1cc2c(s1)CCCCC2)c1c(N)n(Cc2ccccc2)c(=O)[nH]c1=O,-,-,-,-,-
CCOC(=O)c1sc(N=NC2=C(O)CCCC2=O)c(C(=O)OCC)c1C,-,-,-,?,-
O=C(NCc1ccco1)c1c(F)c(F)c(F)c(C(=O)NCc2ccco2)c1F,-,-131,-,-,-
O=C(Nc1ccc2c(c1)OCCO2)C(c1ccccc1)n1c(=O)c(-c2ccco2)nc2ccccc21 (centres undefined),4.1µM,-,?,-,-
COc1ccc(Cl)cc1NC(=O)CSC1=Nc2ccccc2C2=NC(CCC(=O)NCc3ccc(F)cc3)C(=O)N12 (centres undefined),23µM,.,16µM,.,.
CCN1CCN(Cc2ccc(NC(=O)c3ccc(C)c(NC(=O)c4cc(-c5ccc(Br)cc5)n[nH]4)c3)cc2C(F)(F)F)CC1,?,-58,?,-,-
COc1ccc(NC(=O)c2cc(C3CCCCN3C(=O)C3CC3)on2)c(C)c1 (centres undefined),?,-,-,-,-
Nc1ccc(N2CCCCC2)c(S(=O)(=O)Nc2ccccc2Cl)c1,-,-,-,-,-
CC1(C)CC(=O)C(C(c2ccc(Br)cc2)C2C(=O)CC(C)(C)CC2=O)C(=O)C1,-,-,-,-,-
O=C(Nc1ccc(N2CCN(C(=O)c3cccs3)CC2)cc1)c1cccc(F)c1,16µM,-89,21µM,?,-
C/C=C/c1ccc(OCC(O)CN(C)Cc2ccc(SC)cc2)c(OC)c1 (centres undefined),?,?,23µM,-,-
Oc1ccc(/C=N/N2CCOCC2)c(O)c1O,4.11µM,-,4.11µM,-,-
Cc1ccc(S(=O)(=O)N2CCN(C(=O)c3sccc3-c3ccccc3)CC2)cc1,?,-,18µM,-,-
COc1ccc(CCNC(=O)CCCCCN2C(=O)[C@@H]3Cc4ccccc4CN3C2=O)cc1OC,20.6µM,-,?,-,-
SMILES,TDP1 cell CPT,IL1B secr inh,DT40 TDP1 no CPT,HT1080 IDH1KD tx,HT1080NT lethal
Cn1c(/N=C(\N)c2ccccc2)nc2ccccc21,?,-,?,-,-
Cc1c2cnn(CC(=O)O)c(=O)c2c(C)n1Cc1ccccc1,-,-,-,-,-
CCOC(=O)Cc1cc(C(=O)Nc2ccc(Br)cc2)sc1-c1ccc(C)cc1,?,.,21µM,.,.
O=C1/C(=C/c2ccco2)N=C(N2CCCCC2)N1c1ccccc1,21µM,-,18µM,-,-
Cn1nc(C(=O)Nc2cccc(S(=O)(=O)N3CCCCC3)c2)c2ccccc2c1=O,?,-54,?,-,-
Cc1cccc2cc(C(c3nnnn3C(C)(C)C)N(Cc3ccco3)CC3CCCO3)c(=O)[nH]c12 (centres undefined),?,?,?,-,-
CCCC[C@@H]1CC2=C(C(=O)OC(C)(C)O2)[C@@H](c2ccc(Cl)cc2)O1,?,-,?,-,-
Cc1cc(C)nc(NS(=O)(=O)c2ccc(NC(=O)c3ccc(S(=O)(=O)N4CC(C)OC(C)C4)cc3)cc2)n1 (centres undefined),-,-,-,-,-
COc1cc(NC(=O)COc2ccc(-n3cnnn3)cc2)cc(OC)c1OC,23µM,-,?,-,-
CN1CCN(C(=O)Cn2ncc3c4ccccc4n(Cc4ccc(F)cc4)c3c2=O)CC1,15µM,.,7.3µM,.,.
Cc1cc(C)cc(NC(=O)c2ccc(NC(=O)c3ccco3)cc2)c1,21µM,.,?,-,-
CC(=O)c1c(N)[nH]c(-c2ccccc2)nc1=S,6.5µM,-,6.5µM,-,-
CCc1nn2c(=O)cc(COC(=O)c3cccc(NC(=O)c4ccccc4C)c3)nc2s1,21µM,.,15µM,.,.
Cn1ccc(C(=O)Nc2ccc(Br)cc2Br)n1,-,-,-,-,-
CCCCC(CC)COC(=O)CC(C(=O)OCC(CC)CCCC)S(=O)(=O)O (centres undefined),-,.,?,.,.
N#Cc1c(-c2ccccc2)c(C#N)c2nc3ccccc3n2c1N,?,-,?,-,-
CCN1CCN(c2cc(C)c3cc(NC(=O)CCC(=O)Nc4ccc(OC)c(OC)c4)ccc3n2)CC1,-,-,-,-,-
O=C(OCc1c(-c2ccccc2)ncc2ccccc12)c1ccc(Br)cc1,-,-,13µM,-,-
c1ccc(Cn2c(-c3ccccc3)c[n+]3c2SCCC3)cc1,2.91µM,-,2.31µM,-,-
COC(=O)c1cccc(Nc2ncnc3sccc23)c1,21µM,-,?,-,-
CCOc1ccc(S(=O)(=O)Nc2ccc3c(c2)n(C)c(=O)n3C)cc1,?,-,7.31µM,-,?
Cc1cccc(Cc2c(C)nc3nc(SCC(=O)NCc4ccccc4)nn3c2C)c1,21µM,.,?,.,.
CN(C)CCNC(=O)c1cccc2[nH]c(-c3ccncc3)nc12,13µM,-82,13µM,?,-
CC1CCC2C(=O)N(c3ccc(Cc4ccncc4)cc3)C(=O)C2C1 (centres undefined),5.8µM,-,10µM,?,?
O=C(Nc1ccccc1F)c1cc(S(=O)(=O)N2CCOCC2)ccc1N1CCOCC1,-,-,-,-,-
CCc1ccc(NC(=O)c2c(Cl)nc(C)c(Cl)c2C)cc1,?,-,26µM,?,-
Cc1c(C(=O)OCc2nnc(-c3ccccc3)o2)oc2ccccc12,-,-,-,-,-
COc1ccc(CCNC(=O)c2ccc3c(c2)ncn3-c2ccc(C(C)C)cc2)cc1OC,10µM,.,18µM,.,.
CN(C)CCOC(c1ccc(Cl)cc1)c1ccccn1 (centres undefined),?,-,?,-,-
COc1cccc(CNC(=O)Cn2nc(-c3ccc(Cl)cc3)ccc2=O)c1,?,-,?,-,-
